This is a sample that favours compounds with a hit; in the whole collection about 9.4% have one here.
SMN2 splice up: SMN2 splice variant enhancement | HEK293 SMN2-luciferase splicing reporter, luminescence, 30-36 h | Potency, µM (series often up to 46.1 µM), inactives show at the highest dose activity change, positive = activation, actives largely listed as activators | 2.8% of 210,000 active; also: % of control where 0% means no effect; nearly all actives have a fitted effect of over 55% in size
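HEK293 cells carry an SMN2 minigene-luciferase reporter in which exon 7 inclusion puts luciferase in frame. Cells were seeded at 2000 cells/well, attached for 10-12 hours, then exposed to compounds for 30-36 hours at 37C before ONE-Glo luminescence.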
NPC1 promoter act: NPC1 promoter activation. Huh7 NPC1 promoter luciferase reporter, 24 h. Potency, µM (doses to about 9.22 µM), inactives show at the top dose activation, most hits filed as activators. 2.4% of 320,000 active. AID 485313; also: % of control where 0% means no effect; nearly all actives have a fitted effect of over 60% in size
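Compounds in DMSO were transferred onto Huh7 NPC1-luciferase reporter cells pre-incubated 2 h; after 24 h at 37 °C, Amplite reagent was dispensed and luminescence recorded 10 min later.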
Rab9 prom act: activators of Rab9 promoter; Huh7 Rab9 promoter-luciferase reporter, luminescence, 24 h; Potency, µM (highest dose often 9.22 µM), inactives show at the top dose activation, negative = inhibition, actives largely listed as activators; 2.8% of 320,000 active; AID 485297; also: % of control where 0% means no effect; nearly all actives have a fitted effect of over 60% in size
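Cell-based reporter: Huh7 stable for Rab9 promoter-driven luciferase, plated in reduced-serum medium with 10% FBS at 1500 cells/well, compound-treated 24 h at 37 °C, luminescence read after 10 min reagent.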
FLuc counter: firefly luciferase modulation, counter-screen for miR-21 project. purified FLuc, Km substrates, luminescence inhibition. AID 588342. P08659. Potency, µM (highest dose often 57.5 µM), for the others: top-dose activity change, negative = inhibition, usual class: inhibitors. 6.9% of 360,000 active;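 also: plate controls were vehicle for no effect and reference inhibitor for full effect; nearly all actives have a fitted effect of over 55% in size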
Target sequence (P08659 whole entry, looked up): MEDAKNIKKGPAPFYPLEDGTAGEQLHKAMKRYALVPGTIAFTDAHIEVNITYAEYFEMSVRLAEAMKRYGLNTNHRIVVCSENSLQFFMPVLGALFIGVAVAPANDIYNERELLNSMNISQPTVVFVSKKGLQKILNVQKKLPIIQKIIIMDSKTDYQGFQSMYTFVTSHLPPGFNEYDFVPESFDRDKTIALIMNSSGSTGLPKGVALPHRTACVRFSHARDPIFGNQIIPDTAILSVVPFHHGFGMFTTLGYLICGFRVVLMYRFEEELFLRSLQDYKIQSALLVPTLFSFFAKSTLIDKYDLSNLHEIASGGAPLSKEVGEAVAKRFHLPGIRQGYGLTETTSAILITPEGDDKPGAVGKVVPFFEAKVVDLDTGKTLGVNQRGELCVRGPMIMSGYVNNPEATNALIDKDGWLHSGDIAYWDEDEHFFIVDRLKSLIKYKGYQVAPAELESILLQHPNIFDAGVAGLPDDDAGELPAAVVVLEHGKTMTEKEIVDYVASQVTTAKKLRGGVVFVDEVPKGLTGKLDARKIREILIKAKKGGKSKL
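Purified P. pyralis luciferase, 10 nM final, with Km-level 10 uM D-luciferin and 10 uM ATP in 50 mM Tris acetate pH 7.5, 10 mM Mg acetate, 0.01% Tween-20, 0.05% BSA; 6-point qHTS titration about 60 µM downward; luminescence read.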
ELG1 repair inh: inhibitors of ELG1-dependent DNA repair in HEK293T cells. 2.3% of 330,000 active. Potency, µM (doses to about 46.1 µM), inactives show at the highest dose activity change, negative = inhibition, usual class: inhibitors. HEK293T ELG1-luciferase reporter, luminescence, 16 h; DNA damage induced by 5-fluorouridine; also: % is scaled to controls: 0 for no effect and ±100 for the full control effect; nearly all actives have a fitted effect of over 55% in size
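In this reporter screen, reduction of luminescence relative to DMSO vehicle indicated activity. Compounds and 5-fluorouridine were added together to 2,000 cells per well, incubated for 16 hr at 37 °C, then developed with ONE-Glo.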
ELG1 genotox: genotoxicity induction in ELG1-luciferase HEK293T cells; HEK293T ELG1-luciferase reporter, luminescence, 16 h; Potency, µM (top dose mostly 46 µM), without a hit: top-dose activity change, positive = activation, hits mostly activators; 1.3% of 330,000 active; AID 504466; also: % of control where 0% means no effect; nearly all actives have a fitted effect of over 60% in size
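After overnight (16 hr) compound treatment at 37 °C, ELG1-luciferase HEK293T cells were lysed with ONE-Glo; luminescence quantified 30 min later at room temperature.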
* = called active by the depositor; ? = inconclusive; . = no result shown; [ ] = remark or other dose. Calls follow the shape of the dose curve; as a rule, active = well fitted curve in the direction sought with a large enough effect; inconclusive = small, poorly fitted or top-dose-only effect, or another doubt; inactive = no such curve, though single readings can be large; an effect the other way counts as inactive or inconclusive. Potency is read from the fitted curve at half-maximal effect.

SMILES	SMN2 splice up	NPC1 promoter act	Rab9 prom act	FLuc counter	ELG1 repair inh	ELG1 genotox
COc1ccc(S(=O)(=O)NCCc2csc3nc(-c4ccc(Cl)cc4)nn23)cc1C	.	.	.	5.9%	.	.
O=C(NCCc1ccccc1)c1cccc(N2CCCC2=O)c1	.	0.501µM*	0.316µM*	2.13µM*	?	?
c1ccc2cc(OCCOCCOc3ccc4ccccc4c3)ccc2c1	.	1.7%	0.9%	-16.8%	-28.4%	-0.9%
Cc1ccccc1CCNC(=O)c1ccc2c(c1)nc1n2CCOC1	.	.	.	6.01µM*	.	.
COc1ccc(N2CCN(C3C(=O)c4ccccc4N3C(C)=O)CC2)cc1 (centres undefined)	.	.	.	-10.8%	.	.
C/C(=N\Nc1ccccn1)c1ccc(N2CCOCC2)cc1	14.1µM*	?	2.24µM*	13.5µM*	?	?
O=c1c2c3c(sc2ncn1/N=C/c1cccnc1)CCCC3	7.8%	-0.7%	21.8%	15.1µM*	12.6%	10.4%
CSc1cccc(NC(=O)CN2C(=O)COc3ccc(S(=O)(=O)N4CCC(C)CC4)cc32)c1	.	.	.	-3.9%	.	.
C[C@H](CO)N1C[C@H](C)[C@H](CN(C)S(=O)(=O)c2cn(C)cn2)Oc2ccc(NC(=O)Nc3ccc(C(F)(F)F)cc3)cc2CC1=O	.	.	.	.	?	12.0%
COc1ccc2oc(C(=O)Nc3nc(C)cs3)c(C)c2c1	.	2.51µM*	5.62µM*	0.601µM*	?	?
Cc1noc(-c2ccc(NCc3ccccc3)c([N+](=O)[O-])c2)n1	.	.	.	-15.8%	.	.
O=C(N/N=C\c1ccc(COc2ccc([N+](=O)[O-])cc2)o1)c1ccc(Cl)cc1	-18.7%	-0.5%	0.3%	-16.6%	-21.6%	-8.5%
Fc1ccc(N2CCN(Cc3ccccn3)CC2)cc1	-5.3%	-7.3%	9.0%	0.4%	-4.2%	-2.2%
CCCn1c(=S)[nH]c2sc3c(c2c1=O)CCCC3	.	0.1%	1.7%	15.1µM*	-7.3%	-15.9%
O=C(Nc1cccc(Cl)c1Cl)c1ccc2c(c1)N(Cc1cccc(Cl)c1)C(=O)c1ccccc1S2=O (centres undefined)	.	.	.	-2.1%	.	.
CCN(CC)CCNc1ncnc2c1[nH]c1ccc(OC)cc12	-14.8%	-0.4%	-10.3%	7.6%	-4.7%	-1.3%
Cc1cc(C)c2sc(N3CCN(C(=O)c4ccc(N(C)C)cc4)CC3)nc2c1	.	.	.	-14.9%	.	.
O=C(CCCOc1ccc(Cl)cc1Cl)Nc1ccccn1	9.0%	1.9%	-3.1%	16.9µM*	?	?
CCn1c(=O)c2cc(C(=O)NC3CCC(C)CC3)sc2c2ccccc21 (centres undefined)	-2.8%	.	.	-1.3%	.	.
CCN1C(C(=O)c2ccccc2)=C(OC(=O)c2ccc(Cl)cc2)c2ccccc2S1(=O)=O	-30.4%	.	.	-0.7%	.	.
Cc1cccc(C=Nc2ccc3c(c2)oc2ccccc23)c1O	10µM*	26.3%	3.98µM*	?	?	15.6%
COCCNC(=O)CCCn1c(SCc2ccccc2C)nc2c(sc3ccccc32)c1=O	?	.	.	2.4%	.	.
CCOc1nc(Nc2ccc(F)cc2)nc(N2CCN(c3ccc(OC)cc3)CC2)n1	-26.1%	-1.6%	-2.2%	5.5%	?	0.4%
Cc1ccc(S(=O)(=O)N/N=C\c2ccc3c(c2)OCO3)cc1C	.	0.8%	-3.1%	-12.2%	-5.0%	4.2%
COc1ccc([N+](=O)[O-])cc1NC(=O)c1csc(C)c1	.	15.6%	0.2%	2.69µM*	?	-1.8%
SMILES	SMN2 splice up	NPC1 promoter act	Rab9 prom act	FLuc counter	ELG1 repair inh	ELG1 genotox
CCC(=O)Nc1ccccc1C(=O)OCC(=O)c1ccccc1	15.8µM*	2.82µM*	3.55µM*	21.3µM*	?	?
Cc1ccc(C(=O)Nc2ccccc2C(=O)N2CC3(C)CC2CC(C)(C)C3)cc1 (centres undefined)	2.6%	0.8%	1.2%	2.1%	23.1µM*	-11.6%
Cc1ccc2oc3c(c(=O)c2c1)C(c1cccc(O)c1)N(Cc1ccccc1Cl)C3=O (centres undefined)	-4.7%	.	.	0.5%	.	.
COc1ccccc1C(=O)OCc1c(-c2ccccc2)ncc2ccccc12	.	.	.	.	16.4µM*	-11.9%
CCOc1ccc(-c2nonc2NC(=O)c2oc3cc(C)ccc3c2C)cc1	-8.6%	.	.	-6.1%	.	.
O=C(Nc1cc2ccccc2oc1=O)c1ccccc1	0.891µM*	0.398µM*	0.178µM*	0.426µM*	?	?
COc1cc(CN(C(=O)Nc2cccc(Cl)c2)c2ccccn2)cc(OC)c1OC	.	.	.	-10.1%	.	.
CCOc1ccc2c(c1)c(=O)c(C(=O)c1ccc(CC)cc1)cn2CC(=O)Nc1ccc2c(c1)OCCO2	-23.2%	.	.	-1.4%	.	.
Cc1ccc(C)c(Nc2c([N+](=O)[O-])c(=O)oc3ccccc23)c1	.	-0.6%	1.1%	-8.4%	20.6µM*	-1.8%
CSc1ccccc1OCc1cc(C(=O)N(C)CCn2nc(C)cc2C)no1	.	7.8%	8.7%	-18.8%	-16.2%	2.6%
CC(=O)Cc1nsc(NC(=O)c2ccc(-c3cccc(C(F)(F)F)c3)o2)n1	?	0.3%	1.4%	9.53µM*	3.7%	-3.1%
CCN(CC)C(=O)c1ccc2nc(-c3ccccc3)c(-c3ccccc3)nc2c1	-22.5%	-0.5%	1.0%	-5.4%	?	-4.2%
CS(=O)(=O)N1CCN(c2ccccc2NC(=O)c2ccc(-c3ccc(Cl)cc3Cl)o2)CC1	-6.8%	4.2%	-9.1%	-4.6%	?	-5.0%
O=C(CSc1nc2ccccc2o1)N/N=C/c1ccc(O)c(O)c1	.	-5.5%	-2.4%	19µM*	?	14.4%
CCCOc1ccc(/C=N/NC(=S)Nc2ccccc2[N+](=O)[O-])c(O)c1	-86.6%	3.0%	-15.9%	3.38µM*	?	?
Cc1ccc(NC(=S)NCC23C=CC(O2)C2C(=O)N(c4ccc(C)cc4)C(=O)C23)cc1 (centres undefined)	12.6%	-1.6%	-2.6%	-2.9%	-14.6%	-2.5%
O=c1c(Br)c(N2CCCCC2)cnn1-c1ccccc1	.	3.55µM*	2µM*	15.1µM*	?	?
CN(C)S(=O)(=O)c1cccc(COc2ncnc3c(Cl)cc(Cl)cc23)c1	.	1.3%	10.7%	0.1%	18.3µM*	-10.3%
O=C(/C=C/c1cccc(F)c1)N1CCc2ccccc21	2.51µM*	1.12µM*	0.631µM*	0.849µM*	?	1.84µM*
COCC(C)n1c(C)cc(C(=O)CSc2nnc(N)s2)c1C (centres undefined)	?	?	3.98µM*	8.49µM*	?	8.2µM*

Bioassay records as filed in PubChem.
